Measured values reported in paper PMC4336329 (PLoS ONE, 2015).
About 14,000 (4.5%) of roughly 310,000 compounds showed an effect of 50% or more. Effects have a minus sign here. This excerpt belongs to a sample that is enriched for strong results.

Target: human ether-à-go-go-related gene (hERG) potassium channel (human, UniProt Q12809)
Experiment: primary screen, population patch clamp on CHO cells stably expressing hERG; higher = less effect of the substance
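Further: peak tail current of the secondary pulse compared with the same well before compound.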

Chain of human ether-à-go-go-related gene (hERG) potassium channel (Q12809 whole entry, looked up): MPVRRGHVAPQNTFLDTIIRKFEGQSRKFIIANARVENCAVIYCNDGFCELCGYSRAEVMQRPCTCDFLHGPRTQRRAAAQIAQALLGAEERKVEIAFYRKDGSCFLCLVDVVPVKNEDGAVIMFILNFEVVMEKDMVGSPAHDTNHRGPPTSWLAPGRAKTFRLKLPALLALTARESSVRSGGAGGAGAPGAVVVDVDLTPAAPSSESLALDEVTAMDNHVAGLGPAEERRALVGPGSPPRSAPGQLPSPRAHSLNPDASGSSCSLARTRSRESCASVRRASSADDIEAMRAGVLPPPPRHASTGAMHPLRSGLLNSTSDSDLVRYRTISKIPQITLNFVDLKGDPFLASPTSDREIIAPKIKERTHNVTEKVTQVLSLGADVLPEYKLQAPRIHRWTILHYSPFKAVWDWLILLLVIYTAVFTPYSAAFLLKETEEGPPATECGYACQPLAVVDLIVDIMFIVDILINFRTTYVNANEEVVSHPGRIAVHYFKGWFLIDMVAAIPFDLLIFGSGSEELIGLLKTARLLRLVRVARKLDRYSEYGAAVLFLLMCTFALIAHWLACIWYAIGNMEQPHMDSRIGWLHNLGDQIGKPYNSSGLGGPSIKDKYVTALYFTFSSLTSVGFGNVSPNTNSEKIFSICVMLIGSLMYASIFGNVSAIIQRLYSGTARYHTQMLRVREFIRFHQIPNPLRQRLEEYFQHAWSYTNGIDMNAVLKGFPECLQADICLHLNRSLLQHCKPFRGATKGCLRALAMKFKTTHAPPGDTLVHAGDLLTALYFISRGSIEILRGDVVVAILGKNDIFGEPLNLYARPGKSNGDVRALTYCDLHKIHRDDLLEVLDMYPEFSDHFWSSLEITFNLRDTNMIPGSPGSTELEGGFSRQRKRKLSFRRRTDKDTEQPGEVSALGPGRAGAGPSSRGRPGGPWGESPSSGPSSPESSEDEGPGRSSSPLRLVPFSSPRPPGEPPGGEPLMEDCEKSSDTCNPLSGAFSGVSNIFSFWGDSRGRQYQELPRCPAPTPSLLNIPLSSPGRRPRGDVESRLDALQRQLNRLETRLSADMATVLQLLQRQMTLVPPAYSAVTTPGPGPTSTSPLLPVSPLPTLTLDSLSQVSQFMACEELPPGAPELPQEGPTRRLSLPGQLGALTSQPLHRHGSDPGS

Point of comparison: `CC(C)(C)C(=O)C[n+]1cccc(C(N)=O)c1.[Br-]`, “hERG current change (%, negative = inhibition) at 10uM” value 21%. Against it:
- O=C(NCC(c1cccs1)N1CCc2ccccc21)c1ccccc1 (centres unmarked) — lower, 15.3%
- C=CCN(c1ccc(C(=O)N(CC)CC)cc1)S(C)(=O)=O — lower, -4.12%
- CCN(CC)CCCNC(=O)C1c2ccccc2C(=O)N(CCOC)C1c1ccc(F)cc1 (centres unmarked) — lower, 14.9%
- COc1ccc(CNC(=O)COC(=O)c2[nH]c(C)c(C(C)=O)c2C)cc1OC — lower, 1.28%
- CC(=O)Oc1ccc(N2C(=O)CCC2=O)cc1 — lower, 16%
- Cc1ccc(N2C(=O)[C@@H]3Cc4ccccc4CN3C2=O)cc1 — lower, -3.34%
- CCOC(=O)CC1C(=O)NCCN1C(=O)c1ccc(Cl)cc1 (centres unmarked) — lower, 12.9%
- Nc1nc2ccc(NC(=O)c3ccco3)cc2s1 — lower, 11.7%
- COc1ccc(CNC(=O)CCc2nnc3ccc(N4CCC5(CC4)OCCO5)nn23)cc1 — lower, 15.1%
- Nn1c(COc2ccccc2F)nnc1SCC(=O)NC1CC1 — lower, 0.387%
- CC(=O)NC1=NN(C(C)=O)C(C)(c2ccco2)S1 (centres unmarked) — lower, 14.6%
- Cc1ccc(CONC(=O)c2ccc(OC(F)F)cc2)cc1 — lower, -30.9%
- Cc1ccc(-c2cn(-c3ccc(OC(F)F)cc3)c3[n+]2CCCCC3)cc1.[Br-] — lower, -61.6%
- O=C(CC1C(=O)NCCN1Cc1ccoc1)NCc1cccc(OC(F)(F)F)c1 (centres unmarked) — lower, 1.19%
- CC(C)(O)CC[C@@H](O)[C@](C)(O)C1CC[C@@]2(O)C3=CC(=O)[C@]4(O)C[C@@H](O)[C@@H](O)C[C@]4(C)C3CC[C@]12C (some centres unmarked) — higher, 30.1%
- CCCCCCSc1ncc(C#N)c(N)n1 — lower, -4.45%
- Cc1ccc(-c2nc3c(c(=O)c4ccccc4n3C)c(=O)n2Cc2ccco2)cc1 — lower, 2.18%
- Cn1c2ccccc2c(=O)c2c(=O)n(C3CCCCC3)c(-c3ccco3)nc21 — lower, -53.9%
- Cc1nc2c(c(=O)c3ccccc3n2C)c(=O)n1C1CCCCCC1 — lower, -0.582%
- CCCCCc1nc2c(c(=O)c3ccccc3n2C)c(=O)n1C1CCCCCC1 — lower, 1.32%
- CC(C)Cn1c(-c2ccco2)nc2c(c(=O)c3ccccc3n2C)c1=O — lower, -59.3%
- COc1ccc(Cn2c(-c3ccco3)nc3c(c(=O)c4ccccc4n3C)c2=O)cc1 — lower, -35.3%
- Cn1c2ccccc2c(=O)c2c(=O)n(C3CCCCC3)c(-c3cccs3)nc21 — lower, -66.1%
- CCCc1nc2c(c(=O)c3ccccc3n2C)c(=O)n1C1CCCCCC1 — lower, -10.1%
- CCc1nc2c(c(=O)c3ccccc3n2C)c(=O)n1C1CCCCCC1 — lower, -1.73%
- COC(=O)c1sc(NC(=O)COc2cccnc2[N+](=O)[O-])c(C(=O)OC)c1C — lower, 3.81%
- CCOc1ccccc1Cn1c(=O)oc2ccc(C)cc21 — lower, 11.1%
- Cc1cc(C)cc(N(CC(=O)NCC2CCCO2)C(=O)CCC(=O)Nc2nccs2)c1 (centres unmarked) — lower, 12.8%
- O=C(/C=C/c1cccc([N+](=O)[O-])c1)NCCSCc1cccc(Cl)c1 — lower, -18.9%
- CCOCCCNC(=O)C(NC(=O)c1ccccc1O)c1ccccc1 (centres unmarked) — lower, 7.92%
- COc1ccccc1N1CCN(C(CNS(=O)(=O)c2ccc(C)cc2)c2cccnc2)CC1 (centres unmarked) — lower, -38.9%
- COc1ccc(C)cc1S(=O)(=O)NCC(c1cccnc1)N1CCc2ccccc2C1 (centres unmarked) — lower, -25.3%
- COc1ccc(S(=O)(=O)NCC(c2cccnc2)N2CCN(C)CC2)cc1C (centres unmarked) — lower, -62.9%
- COc1ccc(S(=O)(=O)NCC(c2cccnc2)N2CCN(c3ccccc3)CC2)cc1C (centres unmarked) — lower, -79.2%
- CCS(=O)(=O)NCC(c1cccnc1)N1CCN(c2ccccc2OC)CC1 (centres unmarked) — lower, 0.421%
- COc1ccc(S(=O)(=O)NCC(c2cccnc2)N2CCN(C)CC2)cc1OC (centres unmarked) — lower, 10.7%
- CCN1CCN(C(CNS(=O)(=O)c2ccc(OC)c(C)c2)c2cccnc2)CC1 (centres unmarked) — lower, -70.2%
- Cc1cc(S(=O)(=O)NCC(C)C)ccc1OCC(=O)N1CCN(Cc2ccccc2)CC1 — lower, -35.2%
- COc1ccccc1N1CCN(C(CNS(=O)(=O)c2ccccc2)c2cccnc2)CC1 (centres unmarked) — lower, -7.98%
- COc1ccc(S(=O)(=O)NCC(c2cccnc2)N2CCN(Cc3ccccc3)CC2)cc1C (centres unmarked) — lower, -79.6%
- COc1ccc(S(=O)(=O)NCc2cccnc2)cc1C — lower, 17.1%
- Cc1ccc(Sc2ncccc2COC(=O)NC(C)C)cc1 — lower, 4.99%
- CC(C)OCCCN(CC(O)c1ccccc1)CC(O)c1ccccc1.O=C(O)C(=O)O (centres unmarked) — lower, -10.1%
- Cc1nn(-c2ccccc2)c2c1C1(C(=O)N(C(C)C)c3ccccc31)C(C#N)=C(N)O2 (centres unmarked) — lower, -1.88%
- CC1=Nc2cc(C(=O)N3CCCC3)ccc2Sc2c(C)ccc(C)c21 — lower, -19.5%
- CSc1ncc(OCc2ccccc2)c(=O)[nH]1 — lower, 8.39%
- O=C1CS/C(=N\NC(=O)c2ccccc2)N1 — lower, 15.6%
- O=C(NCC1CCCO1)C1CCN(C(=O)c2ccc(Cl)cc2)CC1 (centres unmarked) — lower, -1.73%
- Cc1ccccc1-c1nc(CN2CCC(C(=O)NCCN3CCOCC3)CC2)c(C)o1 — lower, -11.4%
- Cc1ccccc1-c1nc(CN2CCC(C(=O)NC3CCCCC3)CC2)c(C)o1 — lower, -67.7%
- Cc1oc(-c2cccc(Cl)c2)nc1CN1CCC(C(=O)NCC2CCCO2)CC1 (centres unmarked) — lower, -57.1%
- Cc1oc(-c2ccc(Cl)cc2)nc1CN1CCC(C(=O)NCC2CCCO2)CC1 (centres unmarked) — lower, -70.1%
- Cc1ccccc1-c1nc(CN2CCC(C(=O)NC3CCN(Cc4ccccc4)CC3)CC2)c(C)o1 — lower, -43%
- Cc1ccccc1-c1nc(CN2CCC(C(=O)NCC3CCCO3)CC2)c(C)o1 (centres unmarked) — lower, -54.5%
- Cc1cccc(-c2nc(CS(=O)CC(=O)NCC3CCCO3)c(C)o2)c1 (centres unmarked) — lower, -5.24%
- Cc1ccccc1-c1nc(CN2CCC(C(=O)NC3CC3)CC2)c(C)o1 — lower, -33%
- COc1ccc(-c2nc(CN3CCC(C(=O)NCC4CCCO4)CC3)c(C)o2)cc1OC (centres unmarked) — lower, -20.9%
- Cc1ccccc1-c1nc(CN2CCC(C(=O)NCCCN3CCCC3)CC2)c(C)o1 — lower, 14.4%
- COc1ccccc1N(CC(=O)NC1CCCCC1)C(=O)CCC(=O)Nc1nccs1 — lower, -2.17%
- COc1ccc(-c2ccc(SCC(=O)c3ccccc3)nn2)cc1OC — lower, -15.7%
- CC(=O)c1ccc(NC(=O)Nc2ccccc2)cc1 — lower, -2.03%
- CCOC(=O)c1c(C)sc2c1N(C(=O)CN1CCOCC1)c1cc(Cl)ccc1S2 — lower, -21.5%
- CC1CCN(C(=O)CN(C2CCCCC2)S(C)(=O)=O)CC1 — lower, 1.15%
- COc1ccc(N2CCN(c3cc(C)c4cccc(C)c4n3)CC2)cc1 — higher, 22.7%
- COc1ccccc1NC(=O)c1nnn(CC(=O)Nc2cc(C)cc(C)c2)c1N — lower, 17%
- CC(C)S(=O)(=O)c1cnc(N2CCOCC2)nc1N — lower, 11.4%
- Nc1ccc2nc(-c3ccccc3)sc2c1 — higher, 23.4%
- Cc1cccc(OCc2n[nH]c(=S)n2Cc2ccccc2)c1 — lower, 11.8%
- O=C(CNC(=O)c1sc2ccccc2c1Cl)Nc1ccccc1F — lower, -6.72%
- COc1ccc(NC(=O)CN(C)C(=O)CCC2CCCC2)cc1 — lower, 5.49%
- O=C(C1CCC(CNS(=O)(=O)c2cccc3nsnc23)CC1)N1CC=C(c2ccccc2)CC1 (centres unmarked) — lower, -10.3%
- CCN(CC)C(=O)C1CCC(CNS(=O)(=O)c2cccc3nsnc23)CC1 (centres unmarked) — lower, 2.47%
- O=C(CCNS(=O)(=O)c1cccc2nsnc12)N1CCN(c2ccccn2)CC1 — lower, -24%
- O=C(C1CCCN(S(=O)(=O)c2cccc3nsnc23)C1)N1CCN(c2ccccn2)CC1 (centres unmarked) — lower, -50.2%
- CC1CCN(C(=O)C2CCCN(S(=O)(=O)c3cccc4nsnc34)C2)CC1 (centres unmarked) — lower, -27.8%
- O=C(C1CCCN(S(=O)(=O)c2cccc3nsnc23)C1)N1CCCCCC1 (centres unmarked) — lower, -16.8%
- CCCN(CCC)C(=O)C1CCC(CNS(=O)(=O)c2cccc3nsnc23)CC1 (centres unmarked) — lower, -69.5%
- CCCCN(CC)C(=O)C1CCC(CNS(=O)(=O)c2cccc3nsnc23)CC1 (centres unmarked) — lower, -23.7%
- O=C(C1CCC(CNS(=O)(=O)c2cccc3nsnc23)CC1)N1CCN(c2ccccn2)CC1 (centres unmarked) — lower, -53.9%
- CN(C)c1ccc(CN(Cc2ccco2)C(=O)c2ccco2)cc1 — lower, -30.1%
- COC(=O)c1ccc(C(=O)OC)c(NC(=S)N2CCN(C)CC2)c1 — lower, 20.4%
- Cc1cc(C(=O)CS(=O)(=O)c2ccc(Cl)cc2)cc(C)c1O — lower, 16.6%
- CS(=O)(=O)Nn1cnc2ccccc2c1=O — lower, 10.7%
- Cc1cc(C)c(S(=O)(=O)N2CCCOC2CNC(=O)C(=O)NCc2cccs2)c(C)c1 (centres unmarked) — lower, -8.31%
- O=C1NC(=Nc2ccccc2)/C(=C/c2ccco2)S1 — lower, 12.4%
